A short description of assay [1]: yeast 75Q aggregation reduction – 75Q-TubU reporter (AID 1593). Conditions: Yeast 75Q polyglutamine aggregation reporter.
A short description of assay [2]: blockers of cytochrome c efflux from mitochondria – biochemical, purified mitochondria (AID 1603).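 Also: mouse liver mitochondria challenged with calcium chloride; signal normalized to the plate average as 100%.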 Conditions: stronger effect = lower value.
A short description of assay [3]: polyglutamine aggregate formation blockers (AID 1604). Conditions: polyglutamine-induced protein aggregation inhibition assay; stronger effect = higher value; tested at 2.5 µM.
Assay [4] is described as follows: Wnt pathway potentiators raising nuclear beta-catenin – imaging, WNT3A-conditioned medium, mouse C2C12, NPC library, primary screen (AID 1117326; in the data active = nuclear beta-catenin stimulation mostly above about 4.2%, no sharp cut-off; inactive = mostly below about 10%). Conditions: stronger effect = higher value.
Assay [5] in a line: stimulators of insulin release from INS-1E, primary screen, cell-based, 5 mM glucose, NPC library (AID 1117329;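 active = compound raises insulin release from rat beta cells at 5 mM glucose, no numeric limit stated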). Conditions: rat INS-1E insulin secretion, at 10 µM, stronger effect = higher value.
Assay [6] is described as follows: growth inhibition of GSK3B-pretreated HCT116 cells – cell-based, CellTiter-Glo, 0.2 to 20 µM (AID 1117336;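 active = compounds lowering colon cancer cell viability after pretreatment blocking the GSK3B kinase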). Conditions: HCT116 viability after GSK3B inhibitor, at 20 µM, stronger effect = higher value. (Cellular ATP, detected with luciferase, serves as a proxy for viable cell number.)
Assay [7] in a line: inhibition of endothelial tube formation, primary screen, imaging, VEGF stimulated, CD31 staining, tube area, NPC library (AID 1117340;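 active = compound that reduces growth-factor-driven endothelial tube area in a mixed cell culture, no cutoff stated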). Conditions: VEGF-stimulated ADSC/ECFC co-culture, at 10 µM, stronger effect = higher value.
A short description of assay [8]: GLP1 release stimulators, primary, NCI-H716, NPC library (AID 1117341;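 active = compound raises GLP1 secretion from the human gut endocrine cells, with no numeric limit stated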). Conditions: NCI-H716 cells, at 10 µM, stronger effect = higher value.
The nature of assay [9]: HCT116 colon cancer cell growth inhibition, primary screen, CellTiter-Glo luminescence, NPC library (AID 1117342;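 active = compounds that lower survival of HCT116 colon cancer cells in the luminescence readout, no numeric limit stated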). Conditions: at 20 µM (top of the series).
The nature of assay [10]: reduced SW480 viability measured with CellTiter-Glo, NPC library, primary (AID 1117343;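 active = compounds that lower viability of the colon cancer cells in the luminescence readout, with no numeric limit stated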). Conditions: CellTiter-Glo luminescence; at 20 µM (top of the series).
Assay [11] is described as follows: NPC library primary testing for decreased DLD-1 cell viability via CellTiter-Glo (AID 1117346;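 active = compounds that lower survival of DLD-1 colon cancer cells in the luminescence readout, no cutoff given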). Conditions: DLD-1 viability, CellTiter-Glo luminescence; at 20 µM (top of the series).
The target of assay [12] is 6-phosphogluconate dehydrogenase, decarboxylating (Homo sapiens) (UniProt P52209). The assay is described as follows: inhibition of human phosphogluconate dehydrogenase – biochemical, recombinant enzyme, NADPH absorbance, primary screen (AID 1159550;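 active = at least 20% inhibition of 6-phosphogluconate dehydrogenase activity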). Conditions: recombinant 6PGD, NADPH absorbance 341 nm; at 10 µM; stronger effect = higher value.
A short description of assay [13]: EMT-state selective cytotoxicity in co-culture – imaging, PC-3E GFP, TEM4-18 mCherry, primary screen (AID 1345086;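 active = compounds killing one labelled cell type while sparing the other, by normalised counts and ratio limits, not self-fluorescent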;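 as to all read-outs here: cells exposed to compound for 72 h before imaging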;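 as to red/green cell ratio (normalised): normalised mesenchymal count divided by normalised epithelial count so high means epithelial killing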). Conditions: PC-3E GFP / TEM4-18 mCherry co-culture, imaging cell counts, at 1 µM; for red/green cell ratio (normalised): actives lie on both sides.
The test system of assay [14] is Aerobactin synthetase IucA (Klebsiella pneumoniae hvKP1). Briefly: IucA enzyme inhibition, primary screen, biochemical, Spectrum library (AID 1346200; call rule not given here;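 also: 100% = wells without compound and 0% = wells lacking enzyme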). Conditions: malachite green pyrophosphate, A620, at 8 µM, stronger effect = lower value.
The nature of assay [15]: viability loss with induced miR-34 in A549 – imaging, A549 dox-inducible miR-34, nuclei and caspase counts, primary screen (AID 1347080). Conditions: A549 miR-34 inducible, Hoechst nuclei count, 48 h.
Assay [16] in a line: MELAS cybrid and Rieske KO viability enhancers – cell-based, MELAS cybrids, Rieske KO mouse fibroblasts, CellTiter-Glo, primary screen (AID 1508586;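 active = mean z-score across replicates of 1.96 or higher in either the MELAS or the Rieske mutant cell line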;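 also: z relative to plate mean and SD of compound and empty wells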). Conditions: low glucose.
Assay [17] concerns the target NAD(+) hydrolase SARM1 (Homo sapiens) (UniProt Q6SZW1). Briefly: blocking NAD cleavage by SARM1 SAM-TIR – cell lysate, NAD-Glo luminescence (AID 1508614;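 active = compound whose remaining NAD level is above about 45 nM, limit read from the data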;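 also: higher remaining NAD means stronger inhibition of SARM1 NADase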). Conditions: SAM-TIR HEK293T lysate NADase, at 1 µM, stronger effect = higher value.
The target in assay [18] is Mitogen-activated protein kinase 7 (Homo sapiens) (UniProt Q13164). The assay is described as follows: Gal4-ERK5 driven luciferase induction – cell-based, HTS, primary screen (AID 1508626;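 active = luciferase signal above three times the same-plate solvent-only control wells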;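 also: luciferase driven by Gal4-ERK5 fusion binding five Gal4 sites before minimal TATA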). Conditions: HeLa Gal4-ERK5 transactivation, 18 h, at 5 µM, stronger effect = higher value.
Assay [19] is described as follows: galactose survival enhancers in mitochondrial complex I cybrids – cell-based, galactose medium, ATP luminescence, primary screen (AID 1645843;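 active = z-score of at least 1.8 in each of two replicates, scored against plate mean and spread of sample wells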;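 also: positive z means more ATP and so rescue of galactose-driven cybrid death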). Conditions: complex I mutant cybrid cells, 72 h, stronger effect = higher value.
Assay [20] is described as follows: P. berghei load reduction in hepatocytes – cell-based, HepG2, luciferase luminescence, HepG2 viability, primary screen (AID 624349; in the data active = parasite load remaining mostly below about 12%, no sharp cut-off; inactive = mostly above about 10%;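 also: 100% = mean of DMSO negative control wells on the same plate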). Conditions: P. berghei liver stage in HepG2, luciferase luminescence, concentration not given here; parasite load remaining: stronger effect = lower value; viability: measured here: HepG2 viability without parasites.
[21] abbreviates: measured here: epithelial PC-3E GFP cell survival.
[22] abbreviates: measured here: mesenchymal TEM4-18 mCherry cell survival.
Setting [23] is: measured here: relative caspase fold change +Dox/-Dox.
Where [24] appears, read: measured here: total cells with miR-34 induction, stronger effect = lower value.
Setting [25] is: measured here: total cells without miR-34 induction.

Values joined by “and” are separate entries in the source; they are usually repeats but may differ in a detail not shown here. Identical values can stand only once. Active and inactive are the calls of the source.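 The calls were made as follows, unless noted: active = compounds whose cell count with miR-34 switched on is under 0.7 times the count with it off; inactive = the rest.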

Sequence of 6-phosphogluconate dehydrogenase, decarboxylating (Homo sapiens) (P52209 whole entry, looked up): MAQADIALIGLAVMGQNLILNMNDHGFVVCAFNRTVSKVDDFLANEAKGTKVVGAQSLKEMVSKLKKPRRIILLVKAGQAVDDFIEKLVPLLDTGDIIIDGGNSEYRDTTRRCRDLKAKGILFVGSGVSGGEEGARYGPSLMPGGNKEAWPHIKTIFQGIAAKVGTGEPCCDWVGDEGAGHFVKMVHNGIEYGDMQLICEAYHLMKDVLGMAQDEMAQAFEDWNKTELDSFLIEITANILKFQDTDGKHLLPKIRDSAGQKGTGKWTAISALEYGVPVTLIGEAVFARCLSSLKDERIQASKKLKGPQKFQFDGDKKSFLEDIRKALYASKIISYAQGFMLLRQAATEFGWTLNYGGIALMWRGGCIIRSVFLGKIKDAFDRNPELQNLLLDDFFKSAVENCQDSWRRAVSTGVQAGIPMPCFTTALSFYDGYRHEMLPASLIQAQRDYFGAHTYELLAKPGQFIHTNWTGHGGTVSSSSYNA
Sequence of Mitogen-activated protein kinase 7 (Homo sapiens) (Q13164 whole entry, looked up, the tested form may be a part): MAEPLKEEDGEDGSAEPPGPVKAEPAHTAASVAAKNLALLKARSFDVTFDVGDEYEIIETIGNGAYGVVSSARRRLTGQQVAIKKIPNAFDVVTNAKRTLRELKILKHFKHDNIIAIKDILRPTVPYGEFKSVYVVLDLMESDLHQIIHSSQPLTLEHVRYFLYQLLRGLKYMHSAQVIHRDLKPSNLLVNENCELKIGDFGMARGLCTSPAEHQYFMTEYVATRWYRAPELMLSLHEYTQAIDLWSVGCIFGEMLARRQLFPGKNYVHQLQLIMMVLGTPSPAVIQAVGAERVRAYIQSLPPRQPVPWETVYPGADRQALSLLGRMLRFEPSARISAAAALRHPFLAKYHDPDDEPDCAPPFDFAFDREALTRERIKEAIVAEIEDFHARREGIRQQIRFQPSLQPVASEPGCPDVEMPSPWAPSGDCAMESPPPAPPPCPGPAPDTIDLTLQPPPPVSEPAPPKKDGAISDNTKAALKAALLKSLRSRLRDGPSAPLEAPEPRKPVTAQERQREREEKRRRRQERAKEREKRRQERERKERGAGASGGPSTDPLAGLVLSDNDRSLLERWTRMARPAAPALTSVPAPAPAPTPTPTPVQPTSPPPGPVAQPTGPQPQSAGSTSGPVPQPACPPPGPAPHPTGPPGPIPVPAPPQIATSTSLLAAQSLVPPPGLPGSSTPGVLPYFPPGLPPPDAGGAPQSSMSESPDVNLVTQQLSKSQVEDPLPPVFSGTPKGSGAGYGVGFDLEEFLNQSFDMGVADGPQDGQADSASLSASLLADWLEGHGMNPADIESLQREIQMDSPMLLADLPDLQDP
Sequence of NAD(+) hydrolase SARM1 (Homo sapiens) (Q6SZW1 whole entry, looked up, the tested form may be a part): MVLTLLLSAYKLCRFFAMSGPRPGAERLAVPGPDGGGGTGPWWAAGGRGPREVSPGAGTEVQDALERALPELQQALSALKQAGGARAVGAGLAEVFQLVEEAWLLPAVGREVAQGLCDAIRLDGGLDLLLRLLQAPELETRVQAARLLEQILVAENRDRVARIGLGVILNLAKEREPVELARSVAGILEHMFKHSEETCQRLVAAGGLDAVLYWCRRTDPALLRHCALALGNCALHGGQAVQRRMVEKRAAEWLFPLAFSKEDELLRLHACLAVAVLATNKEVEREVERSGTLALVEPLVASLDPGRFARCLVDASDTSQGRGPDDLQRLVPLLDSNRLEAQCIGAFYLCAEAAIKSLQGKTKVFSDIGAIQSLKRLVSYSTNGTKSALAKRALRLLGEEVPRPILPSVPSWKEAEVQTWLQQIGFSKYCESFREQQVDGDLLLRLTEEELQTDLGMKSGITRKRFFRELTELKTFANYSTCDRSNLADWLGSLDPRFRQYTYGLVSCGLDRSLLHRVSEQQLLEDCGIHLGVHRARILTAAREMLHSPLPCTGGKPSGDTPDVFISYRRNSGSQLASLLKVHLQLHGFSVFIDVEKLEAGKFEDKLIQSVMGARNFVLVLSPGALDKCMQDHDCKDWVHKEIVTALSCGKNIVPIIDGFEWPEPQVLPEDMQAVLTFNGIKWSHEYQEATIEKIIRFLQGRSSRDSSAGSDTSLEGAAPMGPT

The compound `CCCC(C)(COC(N)=O)COC(=O)NC(C)C` (configuration not stated) yielded a score in assay [1] of 1.44. For the same compound, the cytochrome c release ratio in assay [2] came to 0.68. Besides, the inhibition of aggregation in assay [3] is 85.8%. For the same compound, the nuclear beta-catenin stimulation in assay [4] (at 10 µM) is 0.1% (inactive); in assay [4] (stimulation, at 2 µM), -0.6%. The insulin secretion stimulation in assay [5] was 3.4% (inactive). Further, the viability decrease in assay [6] is -38.7% (inactive). Further, the tube area decrease in [7] is 14.3% (inactive). Also, the GLP1 secretion stimulation in [8] is -1.3% (inactive). For the same compound, in assay [9], the inhibition of viability was -14.1% (inactive). The viability decrease (inhibition) in [10] was -5.3% (inactive); in assay [11], -12.4% (inactive). The inhibition (commonly the change of the read-out against control, counted positive when it falls) in assay [12] was -0.85% (inactive). Moreover, the red/green cell ratio (normalised) in [13] is 1.05 (inactive). The results for the normalised cell number in assay [13] (setting [21]) and in [13] (setting [22]) were 1.17 and 1.23, respectively. Further, in assay [14], the activity remaining is 115% (inactive). The fold change in assay [15] (stronger effect = lower value) was 0.952 (inactive) and 0.896 (inactive) and 0.902 (inactive); in assay [15] (setting [23]) it was 1.07 and 1.02 and 3.4. Also, the cell count in assay [15] (setting [24]) was 10700 and 9140 and 11300; in [15] (setting [25]) it was 11200 and 10200 and 12600. Moreover, the z-score was 0.305 (inactive) in assay [16] (MELAS cybrid survival, CellTiter-Glo 48 h, stronger effect = higher value); 0.223 in assay [16] (Rieske KO mouse fibroblast survival, CellTiter-Glo 72 h); 1.27 (inactive) in assay [19]. Further, the remaining NAD in assay [17] was 10 nM (inactive). The luciferase signal in assay [18] was 40 AU (inactive).

In the case of `Cc1ncc(CNC(=O)N(CCCl)N=O)c(N)n1`, the parasite load remaining in assay [20] was 130% (inactive). Moreover, the viability – broadly, a read-out of living cells in per cent, often relative to untreated cells – in assay [20] turned out to be 90.7%. The nuclear beta-catenin stimulation in assay [4] (at 10 µM) is 3% (inactive); in [4] (stimulation, at 2 µM), -0.9%. Further, the insulin secretion stimulation in assay [5] is 0.3% (inactive). In assay [6], the viability decrease was -0.8% (inactive). Moreover, the tube area decrease in assay [7] was 28.9% (inactive). In addition, in assay [8], the GLP1 secretion stimulation is -6% (inactive). Moreover, in [9], the inhibition of viability is -0.1% (inactive). For the same compound, the viability decrease (inhibition) in assay [10] was 10.9% (inactive); in assay [11], 1.8% (inactive). Further, the inhibition in assay [12] was 2.15% (inactive). In addition, the red/green cell ratio (normalised) in assay [13] is 0.95 (inactive). Moreover, the normalised cell number was 0.91 in assay [13] (setting [21]) and 0.86 in assay [13] (setting [22]). Moreover, the activity remaining in assay [14] is 107% (inactive). Also, the fold change in assay [15] (stronger effect = lower value) was 0.981 (inactive); in assay [15] (setting [23]), 1.12. Further, the cell count turned out to be 6420 in assay [15] (setting [24]) and 6540 in [15] (setting [25]). The remaining NAD in assay [17] was 10 nM (inactive). For the same compound, the luciferase signal in assay [18] was 100 AU (inactive). Further, in [19], the z-score is -0.62 (inactive).

Regarding `CCCC1CCCCN1` (configuration not stated), the nuclear beta-catenin stimulation was 0.5% (inactive) in [4] (at 10 µM) and 0.1% in assay [4] (stimulation, at 2 µM). Moreover, in assay [5], the insulin secretion stimulation is -0.9% (inactive). The viability decrease in assay [6] was -0.7% (inactive). Besides, the tube area decrease in assay [7] was 2.4% (inactive). Also, the GLP1 secretion stimulation in assay [8] was 0% (inactive). In [9], the inhibition of viability was -0.2% (inactive). Besides, the viability decrease (inhibition) in assay [10] was 8% (inactive); in assay [11], -1.85% (inactive). Further, the inhibition in assay [12] was 18.6% (inactive).

`NCCc1ccc(O)cc1` yielded a score in assay [1] of 1.21. For the same compound, in assay [2], the cytochrome c release ratio amounted to 0.71. Moreover, the inhibition of aggregation in assay [3] came out at 39.2%. Besides, the nuclear beta-catenin stimulation in assay [4] (at 10 µM) is -0.5% (inactive); in [4] (stimulation, at 2 µM), 1.3%. The insulin secretion stimulation in [5] is 1.8% (inactive). In addition, in [6], the viability decrease is 4.6% (inactive). In addition, in [7], the tube area decrease was -10% (inactive). Besides, the GLP1 secretion stimulation in [8] was -1.8% (inactive). For the same compound, the inhibition of viability in assay [9] is 9.07% (inactive). Besides, the viability decrease (inhibition) in [10] is 5.3% (inactive); in [11] it was -2.9% (inactive). In addition, in assay [12], the inhibition was -11.3% (inactive). In [13], the red/green cell ratio (normalised) was 0.8 (inactive). Moreover, the normalised cell number in assay [13] (setting [21]) turned out to be 1.04; in assay [13] (setting [22]) it was 0.83. The activity remaining in assay [14] is 108% (inactive). The fold change was 0.965 (inactive) in assay [15] (stronger effect = lower value, cell number ratio, induced over uninduced) and 1.32 in [15] (setting [23]). Further, the cell count worked out at 10000 in [15] (setting [24]) and 10400 in assay [15] (setting [25]). Besides, the luciferase signal in [18] is 52 AU (inactive). In addition, the z-score in [19] is 0.68 (inactive).

These data come from PubChem BioAssay.
